Source: PubChem BioAssay (several laboratories)
The list is not random: actives were taken first. Their share in the collection is about 0.65%.
ugtP null kill = compounds lethal to S. aureus RN4220 ugtP deletion mutant; AID 1259309; OD600 growth, 16 h; growth inhibition, % (test concentration not listed); 330,000 tested, 0.54% active; in the data active means growth inhibition above about 68%;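 further: plate controls were untreated wells for no effect and antibiotic for full effect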
BJeLR lethal = kills HRASV12-expressing BJeLR cells | BJeLR (HRASV12) viability, CellTiter-Glo ATP luminescence, 48 h | 300,000 tested, 0.17% active | inhibition, % (no concentration beside the values); in the data active means inhibition above about 50%
Sa RN4220 lethal = S. aureus RN4220 growth inhibition; OD600, 16 h; inhibition, % (concentration not given with the values); 330,000 tested, 0.33% active; in the data active means inhibition above about 85%;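 further: plate controls were untreated cells for no effect and reference antibiotic for full effect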
Numbers without * were called inactive; / = no result shown; + = active, no number.

SMILES	ugtP null kill	BJeLR lethal	Sa RN4220 lethal
CN(CCCNC(=O)Cn1c(=O)c2cccn2c2ccccc21)Cc1ccccc1	7.7	3.7	-0.8
COc1ccc2c(c1)c(=O)c(C(=O)c1ccccc1)cn2Cc1ccc(C)cc1	-7.9	4.3	-0.9
COc1ccc(C(=O)NC(=S)Nc2ccc(N3CCCC3)cc2)cc1	81.0	6.5	4.5
O=C(NCc1nc(-c2ccc(C(F)(F)F)cc2)no1)Nc1cc(Cl)cc(Cl)c1	99.5*	-4.4	100.5*
CCC1CN(C(=O)NCc2ccc(C)cc2)c2cc(C)ccc2O1 (stereo not given)	17.0	-3.1	0.6
O=C(CNc1cccc2ccccc12)N/N=C/c1ccc([N+](=O)[O-])o1	/	-3.2	/
Nc1nn2c(-c3ccccc3)cc(=O)[nH]c2c1N=Nc1ccc(Br)cc1	100.1*	/	99.7*
CC1=C(C(=O)O)N2C(=O)C(NC(=O)c3ccccc3Cl)C2SC1 (stereo not given)	11.8	11.4	9.0
COc1nc(NCCc2ccc(OC)c(OC)c2)nc(OC)n1	-10.6	6.1	-0.4
Cc1ccc(S(=O)(=O)N(C)S(=O)(=O)c2ccc(C)cc2)cc1	7.7	3.0	2.8
COc1ccc(NCc2nn(CC(=O)c3ccc(Br)cc3)c3[n+]2CCCCC3)cc1	2.1	-7.0	1.1
CCN(CC)c1ccc2cc(C(=O)NCc3ccc(F)cc3)c(=N)oc2c1	/	6.8	/
CN(CC(=O)Nc1ccc(F)cc1)C(=O)c1ccc2ccccc2n1	5.7	/	2.7
CCOc1ccc(C(=O)C(C)OC(=O)Cn2cnc3c2c(=O)n(C)c(=O)n3C)cc1 (stereo not given)	5.5	-7.8	2.0
COc1cccc(C(=O)NC(C)c2ccc(-c3ccccc3)cc2)c1OC (stereo not given)	/	-13.6	/
CC1=Nc2ccccc2/C1=C\c1nc(-c2ccccc2)oc1O	67.2	-8.0	1.0
CC1Oc2ccccc2C=C1/C=N/NC(=O)c1ccncc1 (stereo not given)	/	14.1	/
CC(=O)Nc1cccc(NC(=S)Nc2cccc(Cl)c2C)c1	1.4	-2.8	2.0
CNc1ccc2oc(CC3O[C@@]4(CCC3C)OC(C(C)C(=O)c3ccc[nH]3)C(C)CC4C)nc2c1C(=O)O (stereo not given in full)	99.5*	/	96.4*
COc1ccc(N(C(=O)c2ccncc2)S(=O)(=O)c2ccccc2)cc1	5.3	1.0	4.6
COCCCN(C(=O)CCOc1ccc(C(C)(C)C)cc1)c1c(N)n(Cc2ccccc2)c(=O)[nH]c1=O	4.3	-2.9	5.5
O=[N+]([O-])c1cc(CN2CCN(c3cccc(C(F)(F)F)c3)CC2)c2cccnc2c1O	86.4*	7.7	61.4
Cc1onc(-c2ccccc2)c1C(=O)Nc1nnc(C(C)C)s1	2.4	-3.3	10.4
NC(=O)C1CCCN(C(=O)c2cccc(S(=O)(=O)N(Cc3ccccc3)c3ccccc3)c2)C1 (stereo not given)	5.0	/	4.3
Nc1cc2c3c(cccc3c1)C(=O)N(CCN1CCCC1)C2=O	5.8	38.2	-1.9
SMILES	ugtP null kill	BJeLR lethal	Sa RN4220 lethal
O=C(CCC(=O)Nc1ccc(Cl)cc1Cl)NN=Cc1ccc([N+](=O)[O-])o1	100.0*	/	96.0*
CCCC(=O)N1CCN(c2ccc(NC(=S)NC(=O)c3cccc(C)c3)cc2)CC1	+	5.1	94.4
O=C(Oc1c(Cl)cc(Cl)c2cccnc12)c1cccs1	65.9	1.0	72.0
CCC(=O)N(C1=C(NC)C(=O)c2ccccc2C1=O)C(C)C	-5.8	20.8	13.1
COCC1=C(C(=O)OC(C)OC(=O)OC(C)C)N2C(=O)C(NC(=O)C(=NOC)c3csc(N)n3)C2SC1 (stereo not given)	43.0	/	67.6
O=C(Nc1ccccc1)O/N=C/c1ccncc1	/	9.5	/
ON=Cc1cc(Br)ccc1OCc1cccc(F)c1	82.5*	/	1.6
CCCC(C)C(=O)Nc1nc(C)c(-c2csc(Nc3cc(OC)ccc3OC)n2)s1 (stereo not given)	-36.6	7.4	-25.3
CCOc1ccc(CCNC(=O)c2ccc(CS(=O)Cc3ccc(Cl)cc3)o2)cc1OCC (stereo not given)	15.4	2.4	2.6
CON/C=N/C(=S)Nc1ncc(C(F)(F)F)cc1Cl	-0.2	10.2	13.7
O=[N+]([O-])c1cccc(N/N=C/c2cc([N+](=O)[O-])ccc2O)c1	/	8.2	/
C=C(C=O)C[C@@H]1C[C@H](O)C2OC3C[C@]4(C)OC5/C=C\CC6OC7C(CC=CCC6OC5CCCC4OC3CC2O1)OC1CC2OC3CC(=O)OC3C[C@@H](C)C[C@@]2(C)OC1C[C@@H]7C (stereo not given in full)	/	95.2*	/
Cc1cc(O)c2c(c1O)C(=O)[C@]13C(=C2O)C(=O)[C@@H]2[C@@H](O)[C@H]1[C@@H]1[C@H](O)[C@H]3C(=O)C3=C(O)c4c(O)cc(C)c(O)c4C(=O)[C@]312	98.8*	/	98.9*
CN(C)CCCNc1nc(N)c([N+](=O)[O-])c(NCc2ccccc2)n1	9.0	3.3	-0.9
O=C(Nc1ccc(Cl)c(Cl)c1)OCc1cccnc1	100.2*	-4.3	99.9*
COc1ccc(N(C(=O)CCl)C(C(=O)NC2CCCCC2)c2cccnc2)cc1 (stereo not given)	-2.4	80.7*	9.4
O=C(N/N=C\c1c(O)ccc2ccccc12)c1ccc(S(=O)(=O)N2CCCCC2)cc1	/	76.9*	/
